Results filed as inconclusive are left out. Calls of active or inactive are those of the source. Calls come from the whole dose curve; as a rule, active = well fitted inhibition curve with a large enough effect; inconclusive = small, poorly fitted or top-dose-only effect; inactive = flat fitted curve, though single readings scatter.

Luciferin 4-monooxygenase (Photinus pyralis), sequence (P08659 whole entry, looked up): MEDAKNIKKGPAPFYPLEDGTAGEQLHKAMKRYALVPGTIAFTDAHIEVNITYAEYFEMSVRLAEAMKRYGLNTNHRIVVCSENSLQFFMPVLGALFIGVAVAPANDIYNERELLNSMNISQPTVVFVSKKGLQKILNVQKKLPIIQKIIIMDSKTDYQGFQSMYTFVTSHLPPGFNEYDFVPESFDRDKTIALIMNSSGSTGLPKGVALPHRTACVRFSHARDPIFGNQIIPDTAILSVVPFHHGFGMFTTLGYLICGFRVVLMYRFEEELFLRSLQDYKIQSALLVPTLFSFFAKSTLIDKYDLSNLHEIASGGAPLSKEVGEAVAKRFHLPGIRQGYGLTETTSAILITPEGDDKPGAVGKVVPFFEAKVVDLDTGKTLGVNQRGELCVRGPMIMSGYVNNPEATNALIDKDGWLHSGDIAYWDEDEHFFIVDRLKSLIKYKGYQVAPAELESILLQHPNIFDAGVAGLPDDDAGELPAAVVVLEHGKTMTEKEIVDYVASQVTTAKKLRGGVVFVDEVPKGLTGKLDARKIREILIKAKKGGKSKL

The assay has as its target Luciferin 4-monooxygenase (Photinus pyralis) (UniProt P08659). The assay can be described thus: FLuc inhibitory activity for the follow-up compounds in a biochemical assay with Km concentrations of substrate and 500microM CoASH. The conditions noted are these: purified FLuc, Km substrates + 500 uM CoASH, luminescence; series mostly up to 57.5 µM. The method, boiled down: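 Purified P. pyralis luciferase (10 nM) in 50mM Tris acetate pH 7.5, 10mM Mg acetate, with 10uM D-luciferin, 10uM ATP and 500 uM CoASH; 12-point qHTS titration, ~60uM to 0.3nM final. Luminescence read by CCD imager.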
Take `Cc1c(NC(=O)c2cc(-n3cnnc3)ccc2Cl)cccc1-c1nc2ccccc2s1`: the Potency is 231 nM (active). The figure for `CCOc1c(Cl)cc(C(=O)Nc2ccccc2C(=O)O)cc1Cl` is 11600 nM (active); for `CCc1noc(C)c1C(=O)Nc1nc2ccc(OC)cc2s1` it is 13000 nM (active). The figure for `O=C(Nc1ccccc1C(=O)O)c1ccc(NC(=O)C2CC2)cc1` is 730 nM (active); for `CCOc1ccc2nc(NC(=O)c3cccnc3)sc2c1` it is 1300 nM (active).
